Compound activity as filed in PubChem BioAssay.
Pf growth 96h: Primary qHTS for delayed death inhibitors of the malarial parasite plastid, 96 hour incubation; P. falciparum luciferase reporter growth, 96 h; Potency, µM (titrated, usually from 28.7 µM), hits mostly inhibitors; 320,000 compounds, 6.9% hits; AID 504834, 2011
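P. falciparum expressing integrated firefly luciferase grown in erythrocytes (2% hematocrit, 0.05% parasitemia final) with compounds for 96 hours at 37 C, 5% CO2. Growth inhibition read as loss of luminescence after adding luciferase detection reagent.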
Pf growth 48h: Primary qHTS for delayed death inhibitors of the malarial parasite plastid, 48 hour incubation. AID 504832, 2011. 310,000 compounds, 5.9% hits. P. falciparum luciferase growth in erythrocytes, 48 h. Potency, µM (series often up to 28.7 µM), hits mostly inhibitors
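Compounds are pin-transferred into medium, infected erythrocytes (2% hematocrit, 0.1% parasitemia final) are added, and plates sit one parasite generation at 37 C in 5% CO2. Detection reagent is then added and luminescence measured.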
Sm TGR inh: qHTS Assay for the Inhibitors of Schistosoma Mansoni Peroxiredoxins; Schistosoma mansoni thioredoxin glutathione reductase (TGR), Q962Y6; purified TGR, DTNB reduction, TNB absorbance 405 nm; Potency, µM (highest dose often 114 µM), hits mostly inhibitors; 360,000 compounds, 3% hits; AID 485364, 2010; also: nearly all actives have a fitted effect of over 60% in size
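TGR 20 nM + NADPH 100 uM (dispensed conc.), cpd preinc 15 min RT; start with NADPH (500 uM addition) then DTNB (15 mM addition). Kinetic TNB absorbance, 405 nm filter. Four-parameter Hill fit across titration.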
HCMV inh: qHTS Assay for inhibitors of the human cytomegalovirus (HCMV) | AID 1259415, 2018 | activity change, negative = inhibition, % at 57.5 µM | 410,000 compounds, 4.5% hits | HFF cells, HCMV-luciferase reporter, 72 h; hits give low values; in the data active = activity change below about -60%; inconclusive = no clear call, values can overlap the other calls; inactive = above about -39%
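Human foreskin fibroblasts infected with luciferase-reporter HCMV at MOI 1 PFU/cell, compounds at two doses. Luciferase measured 72 h post infection; normalized to buffer-only basal and Salinomycin (10uM) controls.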
Giardia FBPA inh: qHTS Assay for Inhibitors of Fructose-1,6-bisphosphate Aldolase from Giardia Lamblia; A8B2U2; purified Giardia FBPA; Potency, µM (series often up to 59.6 µM), usual class: inhibitors; 290,000 compounds, 0.71% hits; also: nearly all actives have a fitted effect of over 55% in size
Target sequence (A8B2U2 whole entry, looked up): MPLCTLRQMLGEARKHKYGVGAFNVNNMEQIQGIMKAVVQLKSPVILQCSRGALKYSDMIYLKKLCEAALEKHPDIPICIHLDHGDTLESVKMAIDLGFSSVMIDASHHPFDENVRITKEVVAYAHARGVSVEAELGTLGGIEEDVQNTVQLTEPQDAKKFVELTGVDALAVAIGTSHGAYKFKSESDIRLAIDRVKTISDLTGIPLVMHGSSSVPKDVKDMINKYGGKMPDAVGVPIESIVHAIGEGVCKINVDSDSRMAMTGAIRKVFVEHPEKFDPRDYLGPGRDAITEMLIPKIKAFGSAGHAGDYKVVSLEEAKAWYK
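40 nM FBPA preincubated 10 min at RT with compound (up to 57.5 uM final), then substrate plus GAPDH/TPI/NAD/arsenate coupling and diaphorase/resazurin added. Fluorescence read after 20 min at RT, 525/598 nm.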
A number is an active result; . = inactive; ? = inconclusive; / = not tested or not shown; ! = a repeat was not active. Only some compounds are listed: those with a hit (about 14% of all), similar ones and a draw of the others. Unless noted, calls follow the shape of the dose curve; as a rule, active = well fitted curve in the direction sought with a large enough effect; inconclusive = small, poorly fitted or top-dose-only effect, or another doubt; inactive = no such curve, though single readings can be large; an effect the other way counts as inactive or inconclusive.

SMILES | Pf growth 96h | Pf growth 48h | Sm TGR inh | HCMV inh | Giardia FBPA inh
c1ccc2c(c1)OCC(C1=NCCN1)O2 (stereo not drawn) | 4.8µM! | ? | . | . | .
CCCC(=O)NC(c1ccc(Cl)cc1)c1ccc2cccnc2c1O (stereo not drawn) | . | ? | . | -99.7 | ?
COc1ccc(/C=N/N(CCC(=O)NC(C)(C)C)C2=NS(=O)(=O)c3ccccc32)cc1 | . | 6.6µM | . | . | .
O=C(CCCc1ccccc1)Nc1nncs1 | . | . | . | . | .
Cc1cc(C)c(NC(=O)c2cc3c(=O)n4ccccc4nc3n2C)c(C)c1 | / | / | . | -79.3 | /
COc1ccccc1Cc1c(-c2ccc(C#N)cc2)nc2c3ccccc3ccn12 | / | / | / | . | /
CC(C)(C)c1ccc(C(=O)Nc2nnc3n2CCS3)cc1 | / | / | . | -84.2 | /
N#Cc1c(-c2ccccc2)nc(SCC(=O)N(c2ccccc2)c2ccccc2)[nH]c1=O | 13µM | . | . | . | ?
CCC(C)Sc1ccc(-c2nc3ccc(Cl)cn3c2NCc2ccccc2)cc1 (stereo not drawn) | / | / | / | . | /
CCOC(=O)C1=C(C)N2C(=C(C#N)[C@@H]1c1ccc(C(=O)OC)cc1)SC[C@@]2(O)C(C)(C)C | / | 13µM | . | . | .
Cc1ccccc1-c1cc(N(C)Cc2ccco2)ncn1 | / | / | / | / | .
O=c1cc(-c2ccccc2)nc2nc[nH]n12 | 0.294µM | / | . | . | .
CCOc1ccccc1NC(=O)Nc1cccc(C(C)=O)c1 | . | / | . | . | .
CC(C)(N=NC(C)(C)C(=N)N)C(=N)N | / | / | / | / | .
CC(=O)N1CC[C@H]2CC(=O)CC[C@@]21C | / | / | / | / | .
CC(C)(C)c1ccc(S(=O)(=O)N2CCCCC2)cc1 | 12µM | ? | . | . | .
C=C1C(=O)O[C@@H]2[C@H]1[C@@H](OC(=O)/C(C)=C/C)C/C(C)=C\C(=O)/C=C(\C)[C@@H]2O | ? | ? | 5.6µM | -98 | .
Cc1cccc(N(CC(=O)NCCSCc2cccc(Cl)c2)S(=O)(=O)c2ccccc2)c1C | / | / | . | . | /
COc1ccc(-c2cccc(C3CC=CC4C3C(=O)N(Cc3ccccc3)C4c3ccc(OC)c(Cl)c3)c2)cc1 (stereo not drawn) | 9.3µM | 12µM | . | . | .
CN1CC=C2C(C#N)=C(N)C(C#N)(C#N)C(c3ccncc3)C2C1 (stereo not drawn) | . | . | . | / | ?
COc1ccc(CCNC(=O)/C=C/c2ccco2)cc1OC | ? | . | 11.2µM | . | .
O=S(=O)(c1ccccc1)N1N=C(c2cccs2)CC1c1ccc(F)cc1 (stereo not drawn) | 9.3µM | ? | . | ? | .
CCCOCc1ccc(O)c2ncccc12 | 4.7µM | 12µM | 28µM | -104 | ?
COc1ccc(NC(=O)c2ccncc2)cc1S(=O)(=O)N1CCCCC1 | / | / | / | . | /
COc1ccc(Cl)cc1NC(=S)NCc1ccc(S(N)(=O)=O)cc1 | 11.7µM | . | ? | . | .
SMILES | Pf growth 96h | Pf growth 48h | Sm TGR inh | HCMV inh | Giardia FBPA inh
CCCCN(C)C(=O)c1sc(=O)n(Cc2c(C)cccc2C)c1C | / | / | / | -61.2 | /
C/C=C/C=C/C(=O)[C@@H]1[C@@H]([C@]2(C)OC(=O)C(C)=C2O)[C@H]2/C(=C(O)/C=C/C=C/C)C(=O)[C@]1(C)C(=O)C2(C)O (stereo partly drawn) | 7.4µM | . | 10µM | . | .
COc1ccc(NC(=S)Nc2ccc3snnc3c2)cc1 | . | . | 15.8µM | . | ?
CCC1CCCCN1C(=O)COC(=O)c1cncc(Br)c1 (stereo not drawn) | / | / | / | . | /
CC1=C(C(=O)N(C(C)C)C(C)C)CC(CC(=O)NC(c2ccccc2)c2ccccc2)C(=O)N1Cc1ccc(F)cc1 (stereo not drawn) | / | / | / | . | /
CC1Cc2c([nH]c3ccccc23)C(=O)N1 (stereo not drawn) | 9.28µM | . | . | . | .
CCOc1ccc(C(C(=O)Nc2ccc(F)cc2)N(C(=O)Cn2nnc3ccccc32)C2CC2)cc1 (stereo not drawn) | 4.7µM | ? | . | . | .
CCc1ccc(CNC(=O)CCc2cn(C)c3ccccc23)cc1 | . | . | . | . | .
Cc1ccc(C)c2[nH]c(=O)c(CN(CCN3CCCC3)C(=O)Nc3cccc(Cl)c3)cc12 | . | 2.33µM | ? | . | ?
CC[C@H](C)[C@H](NC(=O)[C@H](Cc1ccc(O)cc1)NC(=O)CNC(=O)[C@@H]1CCCN1C(=O)[C@H](CC(=O)O)NC(=O)[C@@H](N)CS)C(=O)NCC(=O)N[C@@H](CO)C(=O)N[C@@H](CCCN=C(N)N)C(N)=O | / | / | / | / | .
COc1ccc(-c2nc(C)c(CCNC(=O)C(=O)Nc3ccccc3OC)s2)cc1 | / | / | . | . | /
COc1ccc(NC(=O)CC(C)S(=O)(=O)c2cc3c(cc2C)NC(=O)CO3)cc1OC (stereo not drawn) | / | / | . | . | /
CCOc1ccc(NS(=O)(=O)c2ccc(C(=O)NCC3(N4CCCCC4)CCCCC3)cc2)cc1 | ? | ? | . | . | /
CC1CCN(Cc2cc(=O)oc3ccc(C(C)C)cc23)CC1 | 1.9µM | 3.3µM | . | ? | .
COc1cccc(CN2CCN3C=C(C(=O)NC4CCc5ccccc54)OC3=NC2=O)c1 (stereo not drawn) | / | / | / | . | /
CC(C)OC(=O)CC(=O)CSc1nc(-c2ccc(F)cc2)cc(-c2ccccc2)c1C#N | ? | ? | . | -62 | .
O=C(NCc1ccccc1Cl)c1cc(-c2ccccc2)n[nH]1 | / | / | . | . | /
COCC(C)NCc1cccc2ccccc12 (stereo not drawn) | 4.7µM | . | . | . | ?
CCc1nn(CC(=O)NCc2ccco2)c(=O)c2cc3cc(F)ccc3n12 | / | / | . | . | /
CCOc1cc(CN2CCN(CCc3ccccc3)C(CCO)C2)ccc1OC (stereo not drawn) | . | ? | . | . | .
CC(=O)Nc1cccc(-c2csc(Nc3cc(C)ccn3)n2)c1 | . | . | . | . | .
Cc1cc(C)n(-c2ccc(C(=O)OCC(=O)N(CC(C)C)C3CCS(=O)(=O)C3)cc2)n1 (stereo not drawn) | ? | ? | . | -86 | .
CCC1CO/C(=C(\C(Cl)=C(Cl)Cl)[N+](=O)[O-])N1Cc1ccc(Cl)nc1 (stereo not drawn) | . | / | . | . | .
CCCSc1ccc([C@@H]2[C@@H]3C(=O)N(CC)C(=O)[C@@H]3[C@]3(C(=O)OC)CCCCN23)cc1OC | / | / | / | . | /
O=C(CNCC1CCCCC1)Nc1ccc(N2CCCCC2)cc1 | . | . | . | / | ?
SMILES | Pf growth 96h | Pf growth 48h | Sm TGR inh | HCMV inh | Giardia FBPA inh
Cc1nc2ccc(NC(=O)c3cc([N+](=O)[O-])cc([N+](=O)[O-])c3Cl)cc2s1 | . | ? | 0.5µM | . | .
COC(=O)c1nccc2c1[nH]c1ccccc12 | . | . | . | . | /
COc1ccc(Cn2c(=O)n(Cc3ccco3)c(=N)c3c4c(sc32)COC(C)(C)C4)cc1 | 13.1µM | 5.86µM | . | . | .
O=C(NCc1cccc(Cl)c1)c1cnc(N2CCOCC2)c2ccccc12 | / | / | . | . | /
O=C(N/N=C/c1cccnc1)c1cc(-c2ccccc2OCc2ccccc2)n[nH]1 | ? | 10.4µM | . | ? | .
CCCCNC(=O)N(O)C1N(CCCC)C(=O)N(CC(=O)OC)C1(C)C (stereo not drawn) | 5.22µM | . | . | . | .
O=C(C[n+]1cccc(CNC(=O)c2ccc(OC(F)F)cc2)c1)c1ccccc1 | ? | . | . | . | .
O=C(NC1CCCC1)c1cccc(S(=O)(=O)N2CCCC2)c1 | . | ? | . | . | /
